Screens: PubChem BioAssay, Sanford-Burnham Center for Chemical Genomics
CYP2C9 inh = blocks human cytochrome P450 2C9; CYP2C9 Supersomes, luciferin-H conversion, luminescence; inhibition, % at 5 µM; 96,000 tested, 20% active; AID 777;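 active = blocking of liver enzyme CYP2C9 beyond about 50% at 5 µM, limit read from the data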
CD11b adhes inh = CD11b/CD18-fibrinogen binding inhibition. P05107+P11215. K562 CD11b/CD18 adhesion to fibrinogen, ATPlite luminescence; Mn2+ added to activate the integrin. inhibition, % at 10 µM. 93,000 tested, 0.54% active;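 active = primary inhibition of 50% or more at 10 µM, then 40% or more on retest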
CYP2C19 activ = increases human CYP2C19 enzyme activity; recombinant CYP2C19, luciferin-H EGE luminescence; hits give high values; 0 = fully inhibited enzyme, 1 = untreated enzyme; activation factor at 5 µM; 96,000 tested, under 10 active;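 active = activation factor of at least 2 at 5 µM in the primary screen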
CYP2C19 inh = human CYP2C19 inhibition; inhibition, % at 5 µM; CYP2C19 Supersomes, luciferin-H EGE luminescence, 30 min; AID 778; 96,000 tested, 21% active; P33261;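 active = CYP2C19 inhibition above a set limit at 5 µM in the primary screen, cut at about 50% in these data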
CYP2C9 activ = CYP2C9 (human) activation | P11712 | recombinant CYP2C9, luciferin-H conversion, luminescence; hits give high values; factor 1 = untreated enzyme, 0 = blocked | activation factor at 5 µM | 96,000 tested, 1.4% active;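 active = activation factor of 2 or more for CYP2C9 at a 5 µM dose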
Mac1 fbg enh = increases human CD11b/CD18 adhesion to fibrinogen; K562 CD11b/CD18 adhesion to fibrinogen, ATPlite luminescence; 93,000 tested, 0.07% active; AID 1499; activation, % at 10 µM; P05107+P11215;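 active = 10 µM primary screen giving 50% or more activity, confirmed by 40% or more on retest at that dose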
Each line names hits and unclear results; the compound was inactive in the other large screens. In the library only some 28% were active in any assay of this set; here they are far more common.

O=C(C1CCCN(S(=O)(=O)c2cccc3nonc23)C1)N1CCN(c2ccccc2)CC1 (centres undefined)	CYP2C9 inh 60.0, CYP2C19 inh 60.4
COc1ccc(C(=O)N2CCN(C(=O)c3ccncc3)CC2)cc1	none (no result: CD11b adhes inh, Mac1 fbg enh)
Cc1ccc(-c2cnc(N)n2C)cc1C	none
COc1ccc(S(=O)(=O)N2CCN(C(=O)c3cccc(Cl)c3)CC2)cc1	none
O=C(O)c1cccc(CSc2ncccn2)c1	none
Cc1ccc(N=C(NOC(=O)c2ccccc2)c2nonc2N)c(C)c1	none
COc1ccc(C2(CNC(=O)c3ccco3)CCOCC2)cc1	none (no result: CD11b adhes inh, Mac1 fbg enh)
COc1ccc(N(C(=O)COc2ccccc2)C2C=CS(=O)(=O)C2)cc1 (centres undefined)	none
O=C(CN1CCC(O)(c2ccccc2F)CC1)NCCc1c[nH]c2ccccc12	CYP2C9 inh 80
Cc1ccccc1OCC(=O)OC(C)CN1CCN(C)CC1 (centres undefined)	none
Nn1c(SCC(=O)Nc2cccc(F)c2)nnc1C1CCCCC1	CYP2C9 inh 52.8, CYP2C19 inh 54.3
CCc1ccc(-c2cc(C(F)(F)F)n3nc(C(=O)Nc4cnn(Cc5ccc(C)cc5)c4)cc3n2)s1	none
c1ccc2c(c1)CCN(c1nc3cc4c(cc3s1)OCCO4)C2	none
Cn1c(=O)c2c(nc(SCC(=O)OCc3ccccc3)n2C)n(C)c1=O	CYP2C9 inh 80
CCOC(=O)C1=C(C)OC(N)=C(C#N)C1c1cc(OC)c2c(c1)OCO2 (centres undefined)	CYP2C9 inh 66, CYP2C19 inh 84
COC(C(=O)Nc1ccc(S(=O)(=O)N2CCCCC2)cc1)c1ccccc1 (centres undefined)	CYP2C9 inh 80
COc1ccc(CCNC(=O)c2nnc(Cc3ccc(Cl)cc3)o2)cc1OC	none
CCn1cc([N+](=O)[O-])c(C(=O)Nc2cc(C)on2)n1	none
O=C(NCC1CCCC(CNC(=O)N2CCc3ccccc32)C1)N1CCc2ccccc21 (centres undefined)	CYP2C9 inh 98.6, CYP2C19 inh 86.4
CC(C)O/C(=N\S(=O)(=O)c1ccc(Cl)cc1)c1ccccc1	CYP2C9 inh 95.1, CYP2C19 inh 95.3
COc1ccc(NC(=O)CC2C(=O)N(c3cccc(OC)c3)C(=O)N2C2CCCCC2)cc1 (centres undefined)	none
COCc1nc2ccccc2n1CCOc1ccccc1OC	CYP2C19 inh 59.6
CN(C)c1ccc(/C=N/NC(=O)CN(c2ccccc2Cl)S(C)(=O)=O)cc1Br	none (no result: CD11b adhes inh, Mac1 fbg enh)
CCOC(=O)C1CN(S(=O)(=O)c2cccc(C(F)(F)F)c2)c2cc(CC(=O)OC)ccc2O1 (centres undefined)	CYP2C9 inh 59.9, CYP2C19 inh 78.7 (no result: CD11b adhes inh, Mac1 fbg enh)
Cc1[nH]c2ccccc2c1CCNC(=O)c1ccc2c(c1[N+](=O)[O-])C(=O)c1ccccc1C2=O	CYP2C19 inh 68 (no result: CD11b adhes inh, Mac1 fbg enh)
O=c1ccn(-c2cccc(C(F)(F)F)c2)nc1-c1ccn(-c2cccc(Cl)c2)n1	CYP2C9 inh 52.2 (no result: CD11b adhes inh, Mac1 fbg enh)
COC(=O)c1c(-c2ccccc2)csc1NC(=O)CSc1ncnc2sc(C)c(C)c12	CYP2C9 inh 71
CC1CCCCN1Cc1c(C#N)c2ccccc2n1C (centres undefined)	CYP2C19 inh 52.4
O=C(Nc1ccc(S(=O)(=O)Nc2ncccn2)cc1)c1ccco1	none
CCOc1ccc2nc(NC(=O)c3cnccn3)sc2c1	none
CC1(C)NC(=O)N(CCCOc2ccc(Br)cc2Cl)C1=O	CYP2C9 inh 51.0, CYP2C19 inh 91.7
COC(=O)CCn1nnc(-c2cccs2)n1	CYP2C19 inh 78
Cc1cc(C)n2nc(-c3cnn(C)c3C(F)(F)F)c(Cl)c2n1	none (no result: CD11b adhes inh, Mac1 fbg enh)
CNS(=O)(=O)c1cc(OC)ccc1OC	none
Cc1ccc(NC(=O)c2cc(C)nn2-c2ccccc2)cc1	CYP2C19 inh 59.7
CN(CC(=O)Nc1ccncc1)S(=O)(=O)c1ccccc1	CYP2C9 inh 63, CYP2C19 inh 98
Fc1ccc(OCc2nn3cnnc3s2)cc1	CYP2C19 inh 79
Cc1ccc(NC(=O)c2cn(CCC#N)nc2-c2cccs2)c([N+](=O)[O-])c1	none (no result: CYP2C9 inh, CYP2C19 activ, CYP2C19 inh, CYP2C9 activ)
O=C(CN1C(=O)CNC1=O)Nc1cccc(C(F)(F)F)c1	none
C=C(C)C1CCC(C)=C1COC(=O)Nc1ccccc1 (centres undefined)	none
CC1CCC(NC(=O)c2ccc(/C=C3\Oc4ccccc4N(C)C3=O)cc2)CC1 (centres undefined)	none (no result: CYP2C9 inh, CYP2C19 activ, CYP2C19 inh, CYP2C9 activ)
CCOC(=O)C1=C(CSc2nc(-c3ccncc3)ccc2C#N)OC(N)=C(C#N)C1c1ccc(OC)cc1 (centres undefined)	CYP2C9 inh 94.0, CYP2C19 inh 91.2
O=C(NC(Cc1ccccc1)C(=O)O)c1ccc(S(=O)(=O)N2CCCCC2)cc1 (centres undefined)	CYP2C9 inh 78
Cn1c(-c2cccc(OCc3ccccc3)c2)nc2c1c(=O)[nH]c(=O)n2Cc1ccccc1	CYP2C9 inh 54.2
N#CC1=C(N)C2=CCCC[C@H]2[C@H](c2ccc(Br)cc2)C1(C#N)C#N	none (no result: CYP2C9 inh, CYP2C19 activ, CYP2C19 inh, CYP2C9 activ)
CNC(=O)c1ccccc1S(=O)(=O)c1ccccc1C#N	none
COc1ccc(C2CC2/C(C)=N/OC(=O)c2cccs2)cc1 (centres undefined)	CYP2C9 inh 75, CYP2C19 inh 62
Nc1ccccc1Oc1ncc(C(F)(F)F)cc1Cl	CYP2C19 inh 71.6 (no result: CD11b adhes inh, Mac1 fbg enh)
CCCc1nc2ccccc2c(C(=O)OCC(=O)Nc2cccc(S(=O)(=O)N3CCOCC3)c2)c1CC	none (no result: CD11b adhes inh, Mac1 fbg enh)
COc1ccc(C2C(C#N)=C(N)Oc3n[nH]c(C)c32)cc1Cn1nnc2ccccc21 (centres undefined)	CYP2C9 inh 67.9
Cc1noc(C)c1S(=O)(=O)N1CCCC(C(=O)NCc2ccccn2)C1 (centres undefined)	none
CN(C)C(=O)c1c2c(nc3ccccc13)-c1ccccc1CC2	none
COc1ccc(C)cc1NC(=O)CN1C(=O)c2cccc3cccc1c23	none
O=C(Nc1cccnc1)C1CCCN(S(=O)(=O)c2ccccc2)C1 (centres undefined)	CYP2C19 inh 64
Cc1ccccc1NC(=O)c1cccc(S(=O)(=O)Oc2ccc([N+](=O)[O-])cc2)c1	CYP2C19 inh 80
CC(=O)N1c2c(cc(Br)cc2S(=O)(=O)NCc2ccc3c(c2)OCO3)CC1C (centres undefined)	CYP2C19 inh 86.1
Cc1c(C#N)c2ccccc2n1CC(=O)N1CCCC1	none
CCOC(=O)N1CCN(CC(=O)Nc2cc3c(cc2C(C)=O)OCO3)CC1	CYP2C9 inh 79.6
CCc1ccccc1N(C(=O)Cn1nnc2ccccc21)C(C(=O)NCCOC)c1ccco1 (centres undefined)	CYP2C9 inh 56.0, CYP2C19 inh 61.3
O=C1OCCC1Sc1ncnc2sccc12 (centres undefined)	none
CC(C)COc1cccc(C(=O)NC(=S)NCc2cccnc2)c1	none (no result: CYP2C9 inh, CYP2C19 activ, CYP2C19 inh, CYP2C9 activ)
